Rows were chosen to be rich in hits. Some 9.5% of all compounds tested hit in one or more screens of this group.
NS1 inh: qHTS Assay for Inhibitors of Influenza NS1 Protein Function | AID 2326, 2010 | hit rate 0.4% among 270,000 | Potency, µM (top dose mostly 46.1 µM); further: actives are rising curves; nearly all actives have a fitted effect of over 50% in size
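S. cerevisiae expressing influenza A NS1, grown in glucose, washed, then diluted 1:100 into pH 6.0 -URA galactose medium with 23 nl compound. Growth recovery read as OD600; NS1-free strain serves as control.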
RE007 growth inh: qHTS Assay for Inhibitors of the HIV-1 protein Vpr | S. pombe RE007 Vpr strain, BacTiter-Glo ATP luminescence, 24 h | Potency, µM (highest dose often 92.2 µM), hits mostly inhibitors | hit rate 0.21% among 360,000; active means well fitted falling curve with a large enough effect; inconclusive means small, poorly fitted or top-dose-only effect; inactive means no such curve, though single readings can be large or run the other way; further: nearly all actives have a fitted effect of over 50% in size
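Fission yeast RE007 carrying one integrated HIV-1 vpr copy, seeded at OD 0.01 in PMG+AL medium with 23 nL pinned compound. Grown 24 h at 30 degrees; viability read by BacTiter-Glo luminescence after 5 min.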
Pf growth 48h: Primary qHTS for delayed death inhibitors of the malarial parasite plastid, 48 hour incubation; P. falciparum luciferase growth in erythrocytes, 48 h; Potency, µM (series often up to 28.7 µM), most hits filed as inhibitors; hit rate 5.9% among 310,000; AID 504832, 2011; active means well fitted inhibition curve with a large enough effect; inconclusive means small, poorly fitted or top-dose-only effect, or another doubt; inactive means no such curve, though single readings can be large or run the other way
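In quantitative HTS format, infected erythrocytes bearing luciferase-reporter parasites were treated for a single generation at 37 C. Luminescence after adding detection reagent served as the growth measure.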
SARS PLpro yeast: qHTS of Yeast-based Assay for SARS-CoV PLP | S. cerevisiae expressing SARS-CoV PLpro, growth rescue | Potency, µM (doses to about 32.9 µM), usual class: activators | hit rate 0.19% among 330,000 | AID 485353, 2010; further: nearly all actives have a fitted effect of over 55% in size
Pf growth 96h: Primary qHTS for delayed death inhibitors of the malarial parasite plastid, 96 hour incubation; P. falciparum luciferase reporter growth, 96 h; Potency, µM (titrated, usually from 28.7 µM), actives largely listed as inhibitors; hit rate 6.9% among 320,000; active means well fitted inhibition curve with a large enough effect; inconclusive means small, poorly fitted or top-dose-only effect, or another doubt; inactive means no such curve, though single readings can be large or run the other way
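Readout is luminescence from an integrated firefly luciferase in P. falciparum. Red cells, 2% hematocrit and 0.05% parasitemia final, were cultured with compound through two parasite generations (96 hours) at 37 C, 5% CO2.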
Hits are given with their value; 0 = inactive; ? = inconclusive; - = no result shown; [ ] = dose if it differs, or a comment. Unless noted, the call rests on the fitted dose curve.

SMILES | NS1 inh | RE007 growth inh | Pf growth 48h | SARS PLpro yeast | Pf growth 96h
Cc1cccc(C2c3[nH]c4ccccc4c3CCN2Cc2cnn(-c3ccc(F)cc3)c2)n1 (configuration not stated) | 0 | 0 | 10µM | 0 | 0
CCN1CCN(c2cc(C)c3cc(NC(=S)N(CC)CC)ccc3n2)CC1 | 0 | 0 | 13µM | 0 | 0
Cc1ccc(-n2c(C)cc(C(=O)COc3c(CO)cc(F)cc3CO)c2C)cc1C | 0 | 0 | ? | 0 | 9.3µM
CCOC(=O)c1nnn(-c2nonc2N)c1-c1ccc(OCC)cc1 | 0 | 0 | 13µM | 0 | ?
CCN(C(=O)C(C)Sc1ccc(S(=O)(=O)N2CCN(C)CC2)cn1)c1ccccc1 (configuration not stated) | - | 0 | ? | 0 | 12µM
O=C(CSc1ccc(-c2ccco2)nn1)Nc1ccc(F)cc1F | 0 | 0 | 0 | 0 | 0
O=C(COC(=O)C1=COCCO1)NCc1ccc(Cl)cc1 | - | 0 | 0 | 0 | 0
CCOC(=O)C1CCN(C(=O)C2CCN(c3nc4ccc(OC)cc4s3)CC2)CC1 | 0 | 0 | ? | 0 | 10.4µM
COc1ccc(C)cc1NC(=O)C(c1ccccc1)N1CCN(CC(=O)N2CCCC2)CC1 (configuration not stated) | - | 0 | 12µM | 0 | 12µM
CCn1c(=O)n(C)c2c(=O)n(C)c(=O)n(C)c21 | - | 0 | - | - | -
C=CCNC(=O)c1cc(-c2ccncc2)nc2c(C)cc(C)cc12 | 0 | 0 | ? | 0 | ?
Cc1cc(C)cc(N2CCN(C(=O)N3CCOCC3)CC2)c1 | 0 | 0 | 0 | 0 | 6.6µM
O=C(c1ccccc1)C(O)c1ccccc1 (configuration not stated) | - | 0 | ? | 0 | 9.5µM
COc1ccc(C(=O)N2CCCC(N3CCN(c4ccccc4F)CC3)C2)c(OC)n1 (configuration not stated) | 0 | 0 | 0 | 0 | 13.1µM
C=CCn1c(Sc2ccccc2)nc2c1c(=O)[nH]c(=O)n2C | 0 | 0 | 11.7µM | 0 | 0
CCCC(=O)NC(c1ccccc1OC)c1ccc2cccnc2c1O (configuration not stated) | 0 | 0 | 1.7µM | 0 | ?
CSc1nc(C(=O)N2CCc3c([nH]c4ccccc34)C2c2ccccn2)cs1 (configuration not stated) | 0 | 0 | 0 | 0 | 0
CC(=O)c1ccc(N2C(=NC(=O)CCC3CCCC3)SC3CS(=O)(=O)CC32)cc1 (configuration not stated) | 0 | 0 | 0 | 0 | 0
CCN(CC)C(=O)[C@H]1C[C@H](CC(=O)NCCCn2ccnc2)C(=O)N2CCc3c([nH]c4cc(CCC(=O)N(C)C)ccc34)[C@]12C | - | 0 | - | 0 | -
C/C(=N\NC(=O)c1cc2ccccc2cc1O)c1ccc2c(c1)OCO2 | 0 | 0 | 6.6µM | 0 | 5.2µM
CCN(CC)C(=O)CCn1nc(-c2ccc(C)cc2)c2ccccc2c1=O | 0 | 0 | 7.4µM | 0 | 0
CC1CCCCC12NC(=O)N(CC(=O)OCC(=O)N(C)C1CCCCC1)C2=O (configuration not stated) | - | 0 | 0 | 0 | 0
O=C(Nc1ccc(C2CC2(Cl)Cl)cc1)c1ccccc1Br (configuration not stated) | 0 | 0 | 0 | 0 | 0.928µM
CC(CCc1ccccc1)NCc1cccc2ccccc12 (configuration not stated) | 0 | 0 | ? | 0 | ?
Oc1ccc(C=NC2CCCCC2)c(O)c1 | 0 | 0 | 0 | 0 | 10µM
SMILES | NS1 inh | RE007 growth inh | Pf growth 48h | SARS PLpro yeast | Pf growth 96h
CC(=O)C1=NN(c2ccc(Cl)cc2)C(c2ccc3c(c2)OCO3)N(C(C)=O)N1C (configuration not stated) | 0 | 0 | 12µM | 0 | 12µM
Cc1nn(C)cc1CNCc1c(C(=O)N2CCCCC2)nc2c(C)cccn12 | 0 | 0 | 0 | 0 | 0
CCCC(=O)Nc1ccc(C=C(C(C)=O)C(C)=O)cc1 | 0 | 0 | ? | 0 | ?
CCc1nccn1CCC(=O)NC1CC(C)(C)Cc2c1cnn2-c1cccc(F)c1 (configuration not stated) | 0 | 0 | 0 | 0 | 0
CCOC(=O)C1=C(C)N=c2s/c(=C\c3ccc(OCC(=O)O)cc3)c(=O)n2C1c1ccccc1OC (configuration not stated) | 0 | 0 | 1µM | 0 | 0
CCCn1cc(C(=O)N(C)C2CCCN(Cc3ccccc3F)C2)c(C)n1 (configuration not stated) | 0 | 0 | 0 | 0 | 0
C=CCc1cc(Cl)ccc1OCCOCCNC(C)CC (configuration not stated) | 0 | 0 | ? | 0 | ?
CC1=CC(=O)C=CC1=Nc1ccc(N(C)C)cc1 | - | 0[18.4 µM] | - | - | -
Fc1ccc(-n2cc(-c3ccccc3)[n+]3c2SCC3)cc1 | 0 | 0 | ? | 0 | ?
N#CC(c1ccccc1)c1ccc2c(C(F)(F)F)cc(C(F)(F)F)nc2n1 (configuration not stated) | 0 | 0 | - | 0 | 11.7µM
Cc1ccc(OCC(=O)Nc2cc(Cl)ccc2-n2cncn2)c(C)c1 | - | 0 | - | - | -
COc1ccccc1N=c1oc2cc(O)ccc2cc1C(=O)NCC1CCCO1 (configuration not stated) | 0 | 0 | ? | 0 | ?
O=C1CSC(=Nc2ccc(O)cc2)N1c1ccc(O)cc1 | 0 | 0 | ? | 0 | 10.4µM
O=C(COc1cc(F)ccc1[N+](=O)[O-])NCCCc1ccccc1 | - | 0 | 0 | 0 | 0
Cc1ccc(C(=O)CCNc2ccccc2)o1 | 0 | 11.2µM | 0 | - | -
COc1ccc(CCC(=O)O)c(O)c1 | 0 | 0 | 0 | 0 | 0
Cc1ccc(OCC(=O)N/N=C2\CC(=O)CC(C)(C)C2)c(Br)c1 | 0 | 0 | 0 | 0 | 9.3µM
O=C(NCc1ccccc1)C1=C[C@H](c2ccc(Br)cc2)C[C@H](OCc2ccc(CO)cc2)O1 | ? | 0 | ? | 0 | 1.65µM
CCOC(=O)CC(=O)CSc1nc2ccccc2c(=O)n1-c1ccc(C(=O)N2CCOCC2)cc1 | 0 | 0 | 1.65µM | 0 | -
COc1ccccc1-c1c(-c2ccc(OCC(=O)NN)cc2O)n[nH]c1C(F)(F)F | ? | 0 | 8.3µM | 0 | 7.4µM
Cc1cc2ccccc2c[n+]1CC(O)C[n+]1cc2ccccc2cc1C | 0 | - | - | - | -
Fc1ccc(NC(=S)Nc2cc(-c3ccccc3)[nH]n2)cc1Cl | 0 | ? | 10µM | 0 | 0
CCOC(=O)C1=CN(CC)S(=O)(=O)NC1c1cccc(OC)c1 (configuration not stated) | - | 0 | - | 0 | -
Cc1noc(C)c1S(=O)(=O)N1Cc2ccccc2CC1C(=O)N(C)C (configuration not stated) | 0 | 0 | 0 | 0 | 0
N#C/C(=C\c1ccccc1C(=O)O)c1nc2ccccc2[nH]1 | 0 | 0 | ? | 0 | 0
O=C(CCNC(=O)OCc1ccccc1)NC1CCCCC1 | 0 | 0 | 0 | 0 | 3.7µM
C/C(=C\c1csc(C)n1)[C@@H]1C[C@@H]2O[C@]2(C)CCC[C@H](C)[C@H](O)[C@@H](C)C(=O)C(C)(C)[C@@H](O)CC(=O)O1 | - | - | 0.0013µM | - | ?
